Consider twelve compounds from PubChem BioAssay (NCATS).

“And” between values parts separate entries of the source, which are not always exact repeats. Identical values can stand only once. Records with an inconclusive call do not appear. A structure can be active in one record and inactive in another. The source made the active and inactive calls. Unless noted, the call rests on the fitted dose curve; in most records, active means well fitted curve in either direction with a large enough effect (not every such curve was filed as active); inconclusive means small, poorly fitted or top-dose-only effect, or another doubt; inactive means flat fitted curve, though single readings scatter. Bounds are passed on as bounds.

Assay [1] addresses Cytochrome P450 1A2 (Homo sapiens) (UniProt P05177). Kind of assay: p450-cyp1a2 (AID 410; calls by dose curve; further: potency means the concentration at half of the fitted maximal effect;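 on activity change, negative = inhibition: -100% = full effect of reference inhibitor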). The gist of the method: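 O-Demethylation of luciferin 6' methyl ether by human CYP1A2 is monitored as luciferase luminescence. Substrate sits at Km (100uM); enzyme is 20nM. Values are scaled to 57 uM furafylline as maximal inhibition.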
Assay [2] is described as follows: Stat Signaling Pathway (AID 446).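 Further: ME-180 cervical cancer cells given 40 pM IL-6 alongside compound; SIE-controlled beta-lactamase reporter measured as 460/530 nm FRET emission ratio; on the % scale 0 is the no-effect control and ±100 the full control effect.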 The gist of the method:
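Emission at 460 and 530 nm (excitation 405 nm) reports SIE-controlled beta-lactamase in ME-180 cells. Cells received compound with 40 pM IL-6 for 5 hrs at 37 C; data scaled between 300 pM IL-6 and 125 nM JAK-inhibitor controls.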

Assay [3] concerns the target Glucocorticoid receptor (Homo sapiens) (UniProt P04150). Briefly: GR-GFP Redistribution (AID 450;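 active means compounds whose dose series gives a full or clear partial fitted curve of increased nuclear translocation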; further: potency means the concentration at half of the fitted maximal effect). To be noted: U2OS GR-GFP nuclear translocation, laser cytometry, 2 h.
For assay [4] the target is unchanged. Briefly: GR-EFC Redistribution (AID 451; calls by dose curve; further: potency means the concentration at half of the fitted maximal effect). To be noted: CHO-K1 GR-EFC translocation, beta-gal luminescence, 2 h. Put shortly:
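CHO-K1 cells expressing nuclear EA and GR-ED fragments of b-gal; compounds titrated up to 46 uM final, 2 h at 37 C. GR nuclear translocation read as complemented b-gal luminescence after 1 h RT detection.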

Assay [5] deals with Mitogen-activated protein kinase 10 (Mus musculus) (UniProt Q61831). Briefly: JNK3 AlphaScreen Assay (AID 530).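 Further: kinase came from lysate of stimulated human HepG2 cells; signal reports phosphorylation of biotinylated GST-cJun 1-79 at Ser73 with 10 µM ATP; on the % scale 0 is the no-effect control and ±100 the full control effect.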 The gist of the method:
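Activity was read by AlphaScreen after JNK3-containing HepG2 lysate (cytokine pre-activated) phosphorylated biotinylated GST-cJun with 10 uM ATP at room temperature. Phospho-Ser73 cJun antibody with Protein-A acceptor beads provided detection.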

Assay [6] in a line: NFAT Signaling Pathway (AID 444).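 Further: carbachol stimulus at about its EC50 of 1 µM final; on the % scale 0 is the no-effect control and ±100 the full control effect.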 To be noted: Jurkat NFAT-bla M1, carbachol, beta-lactamase ratio, 5 h. Put shortly:
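Jurkat cells with NFAT-driven β-lactamase reporter and co-expressed M1 receptor, stimulated with carbachol (final 1 uM, ~EC50), compound titration, 5 h at 37 °C. CCF4 loaded 1 h at RT; 460/530 nm ratio gave %activity and AC50.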

Assay [7] in a line: Cell Viability - Jurkat (AID 426;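 active means dose-dependent loss of cell ATP signal giving a full or clear fitted curve, ranked by lower potency value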;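 further: potency means the concentration at half of the fitted maximal effect; cells exposed to compound for 40 hours at 37 °C before ATP read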). The note with it: qHTS. Put shortly:
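Cells of the human T-cell leukemia line Jurkat (E6-1) are seeded at 5000 per well, treated with compound across a concentration range for 40 hours at 37 °C, then lysed with CellTiter-Glo; luminescence reports ATP.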
In general terms: Quantitative high-throughput screening tests each substance at several concentrations.

The nature of assay [8]: Cell Viability - SK-N-SH (AID 435; calls by dose curve; further: potency means the concentration at half of the fitted maximal effect). To be noted: SK-N-SH neuroblastoma cell viability qHTS. Put shortly:
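qHTS cytotoxicity: CellTiter-Glo ATP luminescence after 40 h compound exposure of human neuroblastoma SK-N-SH cells at 37 °C. AC50 derived by Hill-equation fitting, with DMSO as basal and 100 uM tamoxifen as full inhibition.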

A short description of assay [9]: Cell Viability - NIH 3T3 (AID 541; active means well fitted curve in the direction sought with a large enough effect; an effect the other way counts as inactive or inconclusive;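 further: plate controls were DMSO alone for no effect and tamoxifen positive control for full effect; nearly all actives have a fitted effect of over 25% in size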). To be noted: NIH 3T3 cell viability, qHTS; activity change, negative = cytotoxicity: at 92.2 µM (top of the series). The gist of the method: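 Cells seeded at 1000/well, rested 5 hr at 37 °C, then dosed and incubated 40 hr at 37 °C. CellTiter-Glo added, 20 min room temperature, luminescence read. AC50 by Hill fit.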
Assay [10] can be described thus: Cell Viability - HUV-EC-C (AID 542; active means well fitted curve in the direction sought with a large enough effect; an effect the other way counts as inactive or inconclusive; further: potency means the concentration at half of the fitted maximal effect; nearly all actives have a fitted effect of over 35% in size). The gist of the method:
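Cells were seeded at 1000 per well and incubated 5 hr at 37 °C before compound addition. After 40 hr at 37 °C, CellTiter-Glo reagent was added for 20 min and luminescence read. AC50 values came from Hill-equation modelling.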

A short description of assay [11]: Cell Viability - H-4-II-E (AID 543; active means well fitted curve in the direction sought with a large enough effect; an effect the other way counts as inactive or inconclusive; further: potency means the concentration at half of the fitted maximal effect; nearly all actives have a fitted effect of over 35% in size). Put shortly: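 Cells seeded at 1500 per well and rested 5 hr; compounds added; 40 hr incubation at 37 °C; CellTiter-Glo added, 20 min at room temperature; luminescence read. Hill-equation fits gave AC50.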
A short description of assay [12]: Cell Viability - SH-SY5Y (AID 544; active means well fitted curve in the direction sought with a large enough effect; an effect the other way counts as inactive or inconclusive; further: potency means the concentration at half of the fitted maximal effect; nearly all actives have a fitted effect of over 55% in size). Put shortly:
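Cells were plated at 1500 per well and allowed 5 hr at 37 °C. Compounds were added across a concentration range and incubated 40 hr at 37 °C. CellTiter-Glo was added for 20 min at room temperature before luminescence reading.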

A short description of assay [13]: Cell Viability - Mesenchymal (AID 546; active means well fitted curve in the direction sought with a large enough effect; an effect the other way counts as inactive or inconclusive;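 further: cells exposed to compound for 40 hours before reading; 0% = DMSO only and -100% = 100 µM tamoxifen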). To be noted: mesenchymal cells viability, qHTS; activity change, negative = cytotoxicity: at 91.7 µM (top of the series). Put shortly: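 Human renal mesenchymal cells (glomerulus-derived), 1000 cells/well, 5 hr 37 °C pre-incubation; compound 40 hr, 37 °C; CellTiter-Glo, 20 min RT; luminescence; AC50 via Hill equation.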

Cytochrome P450 1A2 (Homo sapiens), sequence (P05177 whole entry, looked up): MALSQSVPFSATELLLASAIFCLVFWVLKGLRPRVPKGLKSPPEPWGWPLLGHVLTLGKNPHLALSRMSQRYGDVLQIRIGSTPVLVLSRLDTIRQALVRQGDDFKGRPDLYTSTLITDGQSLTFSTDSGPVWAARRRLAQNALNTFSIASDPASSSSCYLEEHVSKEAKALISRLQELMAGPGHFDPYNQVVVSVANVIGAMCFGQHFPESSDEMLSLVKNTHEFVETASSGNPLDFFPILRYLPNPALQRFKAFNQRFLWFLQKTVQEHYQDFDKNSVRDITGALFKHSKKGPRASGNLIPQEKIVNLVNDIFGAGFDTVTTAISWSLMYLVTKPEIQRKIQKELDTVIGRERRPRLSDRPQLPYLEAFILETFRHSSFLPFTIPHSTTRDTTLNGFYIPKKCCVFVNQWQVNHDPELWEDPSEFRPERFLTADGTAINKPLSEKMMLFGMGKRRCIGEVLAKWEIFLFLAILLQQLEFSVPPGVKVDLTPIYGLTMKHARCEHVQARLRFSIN
Glucocorticoid receptor (Homo sapiens), sequence (P04150 whole entry, looked up): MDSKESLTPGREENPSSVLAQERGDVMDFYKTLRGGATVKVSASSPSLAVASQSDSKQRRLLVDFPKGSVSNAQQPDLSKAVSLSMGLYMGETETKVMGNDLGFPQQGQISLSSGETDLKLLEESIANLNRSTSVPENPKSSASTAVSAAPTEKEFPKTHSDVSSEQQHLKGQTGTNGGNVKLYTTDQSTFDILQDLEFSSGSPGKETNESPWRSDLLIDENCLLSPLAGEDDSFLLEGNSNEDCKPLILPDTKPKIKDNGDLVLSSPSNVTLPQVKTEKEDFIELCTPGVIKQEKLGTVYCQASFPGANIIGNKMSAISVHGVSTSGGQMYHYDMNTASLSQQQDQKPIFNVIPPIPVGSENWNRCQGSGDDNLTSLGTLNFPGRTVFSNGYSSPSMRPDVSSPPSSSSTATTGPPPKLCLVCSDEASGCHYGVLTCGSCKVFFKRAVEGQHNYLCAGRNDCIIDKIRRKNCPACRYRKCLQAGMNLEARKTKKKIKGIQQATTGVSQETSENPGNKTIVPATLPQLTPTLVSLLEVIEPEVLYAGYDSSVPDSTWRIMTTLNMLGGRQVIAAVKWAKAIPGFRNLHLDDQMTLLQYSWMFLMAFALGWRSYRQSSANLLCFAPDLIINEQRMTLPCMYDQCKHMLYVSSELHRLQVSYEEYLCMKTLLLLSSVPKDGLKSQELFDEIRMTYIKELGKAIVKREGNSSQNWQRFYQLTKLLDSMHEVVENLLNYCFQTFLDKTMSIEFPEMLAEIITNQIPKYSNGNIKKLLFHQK

`c1cnc(N2CCN(Cc3ccc4c(c3)OCO4)CC2)nc1`: the Potency in assay [1] is 6.31 µM (active) and 3.16 µM (active) and 2 µM (active); in [3], > 46 µM (inactive) and > 20.6 µM (inactive); in assay [4], > 46 µM (inactive) and > 20.6 µM (inactive). In addition, the call in assay [2] was inactive. The Potency entry in [5] is “inactive”.
`CN(C)CCCN1c2ccccc2Sc2ccc(C(F)(F)F)cc21`: the Potency was 1.58 µM (active) and 794 nM (active) in assay [1]; > 46 µM (inactive) and > 20.6 µM (inactive) in assay [3]; > 46 µM (inactive) and > 20.6 µM (inactive) in assay [4]. In assay [6] (at 17.2 µM (top of the series)), the activity change, negative = inhibition was -88.2% (active). For the same compound, in assay [2], the call was inactive. Also, in assay [5], the Potency result was “inactive”.
As to `COC(=O)[C@@H](N)Cc1ccc(O)c(O)c1`, the activity change, negative = inhibition in assay [6] (at 38 µM (top of the series)) was 5.8% (inactive). For the same compound, the result in [2] was inactive. Moreover, in assay [5], the Potency entry is “inactive”.
Consider `CN1CCN(C2=Nc3ccccc3Oc3ccc(Cl)cc32)CC1`, for which the Potency in [1] was 3160 nM (active); in assay [3] it was > 46 µM (inactive) and > 20.6 µM (inactive); in assay [4], > 46 µM (inactive) and > 20.6 µM (inactive). In addition, in assay [6] (at 17.2 µM (top of the series)), the activity change, negative = inhibition is -75.6% (active). For the same compound, in assay [2], the compound was called inactive. Further, the Potency entry in assay [5] is “inactive”.
Take `CCC(=O)c1ccc2c(c1)N(CCCN(C)C)c1ccccc1S2`: the Potency in [1] was 631 nM (active); in assay [3] it was > 46 µM (inactive); in assay [4], > 46 µM (inactive). Besides, the activity change, negative = inhibition in assay [6] (at 38 µM (top of the series)) is -89.3% (active). For the same compound, in assay [2], the result was inactive. In addition, the Potency result in assay [5] is “inactive”.
For the compound `C(=C\c1ccccc1)/CN1CCN(C(c2ccccc2)c2ccccc2)CC1`, the outcome in assay [2] was inactive.
`COCCc1ccc(OCC(O)CNC(C)C)cc1` (stereo not drawn): the activity change, negative = inhibition in assay [6] (at 17.2 µM (top of the series)) is -25.7% (inactive). In assay [2], the result was inactive. For the same compound, the Potency in assay [3] was > 20.6 µM (inactive).
Take `CC1=C(C)C(=O)C(CCCCC#CCCCC#CCO)=C(C)C1=O`: the Potency in [1] was 501 nM (active); in [3], > 46 µM (inactive) and > 20.6 µM (inactive); in assay [4], > 46 µM (inactive). Further, the outcome in assay [2] was inactive.
For `CN(C)CCN(Cc1cccs1)c1ccccn1`, the Potency result in [1] is “inactive and 12.6 µM (active)”; in assay [3], > 46 µM (inactive) and > 20.6 µM (inactive); in assay [4], > 46 µM (inactive) and > 20.6 µM (inactive). Further, in assay [2], the outcome was inactive.
Consider `COC(=O)[C@H]1[C@H]2C[C@@H]3c4[nH]c5cc(OC)ccc5c4CCN3C[C@H]2C[C@@H](OC(=O)c2cc(OC)c(OC)c(OC)c2)[C@@H]1OC`, for which the Potency in assay [7] is 35.9 µM (active); in assay [8], 46.3 µM (active); in assay [10], 50.1 µM (active); in assay [11], 31.6 µM (active); in assay [12], 31.6 µM (active). The Potency entry in [5] is “inactive”. The activity change, negative = cytotoxicity in assay [9] is -19.4% (inactive); in assay [13] it was -90.3% (active).
As for `C[C@H](CS)C(=O)N1CCC[C@H]1C(=O)O`, the Potency entry in [1] and in assay [5] was “inactive” in each case. For the same compound, the activity change, negative = inhibition was 2% (inactive) in assay [6] (at 17.2 µM (top of the series)) and -1.57% (inactive) in assay [6] (at 38 µM (top of the series)). For the same compound, the result in [2] was inactive.
For `CC(C)NNC(=O)c1ccncc1`, the Potency result in assay [1] and in assay [5] was “inactive” in each case. Moreover, the activity change, negative = inhibition in assay [6] (at 17.2 µM (top of the series)) is -0.394% (inactive); in assay [6] (at 38 µM (top of the series)), -0.596% (inactive). Further, the compound was classed as inactive in [2]. For the same compound, the Potency is > 46 µM (inactive) and > 20.6 µM (inactive) in assay [3]; > 46 µM (inactive) and > 20.6 µM (inactive) in assay [4].
